Measurements: PubChem BioAssay (Tox21)
Inconclusive results are not listed. Where a call stands in place of a potency, no number is given. Values without a mark were called inactive. Calls of active or inactive are those of the source. Unless noted, the call rests on the fitted dose curve; in most records, active means well fitted curve in the direction sought with a large enough effect in the repeat runs; inconclusive means weak or mixed curves; inactive means no such curve, though single readings can be large; an effect the other way counts as inactive or inconclusive.

Key:
[1] = qHTS assay to identify small molecule agonists of the RXR signaling pathway - cell viability counter screen (AID 1159529); further: nearly all actives have a fitted effect of over 50% in size; further: potency means the concentration at half of the fitted maximal effect
Procedure, shortened: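 In this parallel viability measure, GeneBLAzer RXR-alpha HEK 293T cells (2% charcoal-stripped FBS) were given a 5 hr preincubation, treated with compounds 16 hr at 37 C, and read by CellTiter-Glo luminescence.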

[2] = qHTS assay to identify small molecule antagonists of the retinoid acid receptor (RAR) signaling pathway - cell viability counter screen (AID 1159551); further: nearly all actives have a fitted effect of over 35% in size; further: potency means the concentration at half of the fitted maximal effect
Procedure, shortened: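 Luminescent ATP quantitation (CellTiter-Glo) gave cell viability in C3RL4 cells exposed to test chemicals for 6 h at 37 C alongside 1 uM final retinol.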

[3] = qHTS assay to identify small molecule agonists of the retinoic acid receptor (RAR) signaling pathway (AID 1159553)
Procedure, shortened: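 Luminescence from a RARE-driven luciferase reporter in C3RL4 cells served as the read-out, measured after 30 min with detection reagent at room temperature. Compounds in DMSO were applied for 6 hr at 37 C following overnight seeding.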

[4] = qHTS assay to identify small molecule agonists of the constitutive androstane receptor (CAR) signaling pathway - cell viability counter screen (AID 1224836); further: nearly all actives have a fitted effect of over 45% in size; further: potency means the concentration at half of the fitted maximal effect
Procedure, shortened: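 Using CellTiter-Fluor, viability of HepG2 cells harbouring hCAR and CYP2B6-2.2kb was measured following 23 h incubation with a 15-concentration compound series plus PK11195 (0.75 uM final).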

[5] = qHTS assay to identify small molecule antagonists of the constitutive androstane receptor (CAR) signaling pathway - cell viability counter screen (AID 1224837); further: nearly all actives have a fitted effect of over 45% in size; further: potency means the concentration at half of the fitted maximal effect
Procedure, shortened: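 HepG2-CYP2B6-hCAR cells, 2500/well, 4 hr pre-incubation; compound titration, 15 conc.; CITCO 50 nM final; 23 hr, 37 C/5% CO2; CellTiter-Fluor, fluorescence intensity.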

[6] = molecular target: Nuclear receptor subfamily 1 group I member 3 (Homo sapiens) (UniProt Q14994); test: qHTS assay to identify small molecule antagonists of the constitutive androstane receptor (CAR) signaling pathway (AID 1224838);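 further: HepG2 cells stably expressing hCAR with CYP2B6 luciferase reporter stimulated by CITCO; nearly all actives have a fitted effect of over 40% in size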; further: potency means the concentration at half of the fitted maximal effect
Nuclear receptor subfamily 1 group I member 3 (Homo sapiens), sequence (Q14994 whole entry, looked up): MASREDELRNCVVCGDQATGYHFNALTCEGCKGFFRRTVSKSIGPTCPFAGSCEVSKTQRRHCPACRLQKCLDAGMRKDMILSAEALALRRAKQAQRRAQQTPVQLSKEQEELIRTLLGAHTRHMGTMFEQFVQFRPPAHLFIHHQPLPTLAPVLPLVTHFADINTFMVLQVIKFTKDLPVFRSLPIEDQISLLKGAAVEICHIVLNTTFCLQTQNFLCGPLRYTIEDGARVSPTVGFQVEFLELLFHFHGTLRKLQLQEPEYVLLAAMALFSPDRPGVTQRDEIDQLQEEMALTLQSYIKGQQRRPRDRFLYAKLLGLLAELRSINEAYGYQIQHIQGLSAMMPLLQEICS
Procedure, shortened: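 HepG2-CYP2B6-hCAR cells; 4 h pre-incubation; cpd (15 conc) + CITCO 50 nM final; 24 h, 37 C/5% CO2; ONE-Glo, luminescence.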

[7] = molecular target: Nuclear receptor subfamily 1 group I member 3 (Homo sapiens) (UniProt Q14994); test: qHTS assay to identify small molecule agonists of the constitutive androstane receptor (CAR) signaling pathway (AID 1224839); further: nearly all actives have a fitted effect of over 15% in size; further: potency means the concentration at half of the fitted maximal effect
Procedure, shortened: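 Double-stable HepG2 cells (hCAR, CYP2B6-2.2kb) seeded 4 h before compound addition. Exposure 24 h with 0.75 uM PK11195 final. Luciferase detected by ONE-Glo.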

[8] = qHTS assay to identify small molecule antagonists of the estrogen related receptor signaling pathway with the pleiotropic PPARgamma coactivator (PGC) from Tox21 10K library - cell viability counter screen (AID 1224840; active means well fitted cell-killing curve with a large enough effect in the repeat runs, not every such curve was filed as active; further: nearly all actives have a fitted effect of over 40% in size; further: potency means the concentration at half of the fitted maximal effect)
Procedure, shortened: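 PGC/ERR cells, 2,000/well; 6 h pre-incubation 37 C/5% CO2; cpd in DMSO via pin tool; 17.5 h 37 C; CellTiter-Fluor, 30 min; fluorescence.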

[9] = molecular target: Thyrotropin receptor (Homo sapiens) (UniProt P16473); test: qHTS assay to identify small molecule agonists of the thyroid stimulating hormone receptor (TSHR) signaling pathway (AID 1224843; calls by dose curve; further: nearly all actives have a fitted effect of over 45% in size)
Thyrotropin receptor (Homo sapiens), sequence (P16473 whole entry, looked up): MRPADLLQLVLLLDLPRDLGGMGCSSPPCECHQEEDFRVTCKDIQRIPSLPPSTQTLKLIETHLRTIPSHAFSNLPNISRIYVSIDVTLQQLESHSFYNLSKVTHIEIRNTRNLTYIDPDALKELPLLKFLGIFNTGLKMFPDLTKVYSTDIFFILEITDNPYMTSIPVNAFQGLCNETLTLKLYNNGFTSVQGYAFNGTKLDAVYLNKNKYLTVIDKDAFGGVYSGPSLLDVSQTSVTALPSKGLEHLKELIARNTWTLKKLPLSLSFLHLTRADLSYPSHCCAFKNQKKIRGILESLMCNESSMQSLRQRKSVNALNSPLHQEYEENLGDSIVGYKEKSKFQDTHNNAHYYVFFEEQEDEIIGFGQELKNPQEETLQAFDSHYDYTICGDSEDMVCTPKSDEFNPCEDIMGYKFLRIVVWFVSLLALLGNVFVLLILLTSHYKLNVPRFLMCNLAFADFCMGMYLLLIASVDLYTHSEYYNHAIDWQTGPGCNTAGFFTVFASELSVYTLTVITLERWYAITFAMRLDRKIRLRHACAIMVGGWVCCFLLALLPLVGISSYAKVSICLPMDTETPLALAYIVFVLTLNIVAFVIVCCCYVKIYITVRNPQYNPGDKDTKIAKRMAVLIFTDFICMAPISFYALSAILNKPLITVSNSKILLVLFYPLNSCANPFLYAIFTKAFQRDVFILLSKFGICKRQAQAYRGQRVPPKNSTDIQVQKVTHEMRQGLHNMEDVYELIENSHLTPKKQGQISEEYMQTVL
Procedure, shortened: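 Steps: seed 800 TSHR-HEK293 cells per well; add test compound and hold 30 min at ambient temperature; dispense cAMP-d2 then anti-cAMP cryptate; incubate 1 h at ambient; measure fluorescence intensity.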

[10] = qHTS assay to identify small molecule antagonists of the estrogen related receptor (ERR) signaling pathway - cell viability counter screen (AID 1224818);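 further: series mostly up to about 46 µM; viability measured after 17.5 h of compound exposure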
Procedure, shortened: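 Multiplexed counter screen to separate cytotoxic compounds from true ERR modulators. ERR cells received DMSO-dissolved compounds after a 6 h pre-incubation, were exposed 17.5 h at 37 C, then assayed with CellTiter-Fluor fluorescence.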

[11] = qHTS assay to identify small molecule antagonists of the estrogen related receptor (ERR) signaling pathway (AID 1224819;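 further: luminescence from an ERR-driven luciferase reporter measured with One-Glo reagent; series mostly up to about 46 µM; nearly all actives have a fitted effect of over 50% in size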)
Procedure, shortened: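 Seed ERR cells 2,000/well; rest 6 h at 37 C/5% CO2; pin compounds in DMSO; incubate 18 h at 37 C; add One-Glo; wait 30 min at room temperature; measure luminescence.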

[12] = qHTS assay to identify small molecule agonists of the estrogen related receptor (ERR) signaling pathway (AID 1224820)
Procedure, shortened: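 ERR reporter cells (NTP line) plated 2,000/well, incubated 6 h at 37 C/5% CO2, then pinned with compounds in DMSO and held 18 h at 37 C. One-Glo added; luminescence read after 30 min at room temperature.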

[13] = test system: estrogen-related receptor alpha (ERRalpha) with PGC-1alpha coactivator, human; test: qHTS assay to identify small molecule antagonists of the estrogen related receptor signaling pathway with the pleiotropic PPARgamma coactivator (PGC) (AID 1224821; calls by dose curve;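 further: series mostly up to about 46 µM; lower luminescence signal means antagonism of PGC/ERR signalling; nearly all actives have a fitted effect of over 50% in size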)
Procedure, shortened: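 Cells engineered for PGC/ERR signalling (line from NTP) were plated 6 h at 37 C/5% CO2, then exposed to DMSO-dissolved compound for 18 h at 37 C. Luciferase activity was read by One-Glo luminescence after 30 min at room temperature.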

[14] = qHTS assay to identify small molecule antagonists of the estrogen related receptor signaling pathway with the pleiotropic PPARgamma coactivator (PGC) cell viability counter screen (AID 1224822; further: series mostly up to about 46 µM)
Procedure, shortened: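 Cells: PGC/ERR, 2,000/well, 1536-well format. Pre-incubation 6 h, 37 C/5% CO2. Compound exposure 17.5 h, 37 C. Detection: CellTiter-Fluor, 30 min, fluorescence.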

[15] = qHTS assay to identify small molecule agonists of the estrogen related receptor signaling pathway with the pleiotropic PPARgamma coactivator (PGC) (AID 1224823)
Procedure, shortened: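 PGC/ERR reporter cells were seeded, rested 6 h at 37 C/5% CO2, then exposed to compounds in DMSO by pin transfer for 18 h at 37 C. Luciferase activity was read as luminescence after One-Glo reagent and 30 min at room temperature.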

[16] = qHTS assay to identify small molecule antagonists of the estrogen related receptor (ERR) signaling pathway from Tox21 library - cell viability counter screen (AID 1224834); further: nearly all actives have a fitted effect of over 30% in size; further: potency means the concentration at half of the fitted maximal effect
Procedure, shortened: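 Fluorescence from CellTiter-Fluor gives the viability read-out, taken 30 min after reagent addition. Before that, ERR cells seeded 6 h earlier were incubated with compounds for 17.5 h at 37 C.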

[17] = molecular target: Luciferin 4-monooxygenase (Photinus pyralis) (UniProt P08659); test: qHTS assay to identify small molecule inhibitors of firefly luciferase (AID 1224835); further: series mostly up to about 120 µM; nearly all actives have a fitted effect of over 25% in size
Luciferin 4-monooxygenase (Photinus pyralis), sequence (P08659 whole entry, looked up): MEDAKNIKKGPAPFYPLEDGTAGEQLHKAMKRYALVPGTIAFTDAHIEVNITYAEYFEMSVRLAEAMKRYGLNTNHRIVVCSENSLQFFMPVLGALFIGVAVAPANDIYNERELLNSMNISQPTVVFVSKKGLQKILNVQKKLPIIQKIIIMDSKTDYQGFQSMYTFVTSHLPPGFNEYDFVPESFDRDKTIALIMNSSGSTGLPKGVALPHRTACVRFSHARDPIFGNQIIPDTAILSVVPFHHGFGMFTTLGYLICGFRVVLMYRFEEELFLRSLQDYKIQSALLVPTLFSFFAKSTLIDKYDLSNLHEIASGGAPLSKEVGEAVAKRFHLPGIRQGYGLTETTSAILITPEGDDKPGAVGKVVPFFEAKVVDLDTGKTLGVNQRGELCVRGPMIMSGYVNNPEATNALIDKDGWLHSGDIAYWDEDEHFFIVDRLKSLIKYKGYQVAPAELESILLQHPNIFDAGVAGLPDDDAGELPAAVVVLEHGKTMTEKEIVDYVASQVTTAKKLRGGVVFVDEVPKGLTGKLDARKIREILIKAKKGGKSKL
Procedure, shortened: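 Biochemical qHTS: compounds run as interplate titrations against purified firefly enzyme, with D-luciferin and ATP each at its KM concentration. Light output recorded by CCD imaging.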

[18] = qHTS assay to identify small molecule antagonists of the estrogen related receptor signaling pathway with the pleiotropic PPARgamma coactivator (PGC) from Tox21 10K library (AID 1224841; call rule not given here; further: actives are mostly falling curves and most rising ones were filed inactive; nearly all actives have a fitted effect of over 50% in size; further: potency means the concentration at half of the fitted maximal effect)
Procedure, shortened: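 PGC/ERR cell line, 2,000 cells/well; 6 h pre-incubation 37 C/5% CO2; compounds (DMSO) pinned in; 18 h, 37 C; One-Glo, 30 min RT; luminescence.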

[19] = qHTS assay to identify small molecule agonists of the estrogen related receptor signaling pathway with the pleiotropic PPARgamma coactivator (PGC) from Tox21 10K library (AID 1224842); further: nearly all actives have a fitted effect of over 15% in size
Procedure, shortened: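 PGC/ERR reporter cell line, 2,000 cells per well, incubated 6 h at 37 C before 23 nL compound in DMSO was added. After 18 h at 37 C, One-Glo luminescence read following 30 min at room temperature.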

[20] = qHTS assay to identify small molecule antagonists of the retinoic acid receptor (RAR) signaling pathway (AID 1159552; further: nearly all actives have a fitted effect of over 50% in size; further: potency means the concentration at half of the fitted maximal effect)
Procedure, shortened: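 C3RL4 RARE-luc cells, overnight plating; retinol 1 uM final added right after compound; 6 hr 37 C; luciferase read at 30 min RT.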

SMILES: N#C/C=C/C#N
- Potency [1]: inactive
- Potency [2]: inactive
- Potency [3]: inactive
- Potency [4]: inactive
- Potency [5]: inactive
- Potency [6]: inactive
- Potency [7]: 64 µM (active)
- Potency [8]: inactive
- Potency [9]: inactive

SMILES: CS(=O)(=O)c1ccc(C(=O)C2C(=O)CCCC2=O)c([N+](=O)[O-])c1
- Potency [1]: inactive
- Potency [2]: inactive
- outcome [10]: inactive
- Potency [11]: inactive
- outcome [12]: inactive
- Potency [13]: inactive
- Potency [14]: inactive
- outcome [15]: inactive
- Potency [16]: inactive
- Potency [17]: inactive
- Potency [4]: inactive
- Potency [5]: inactive
- Potency [6]: inactive
- Potency [7]: inactive
- Potency [8]: inactive
- Potency [18]: 31.2 µM (active)
- Potency [19]: inactive

SMILES: COP(=O)(CCC(=O)NCO)OC
- Potency [1]: inactive
- Potency [2]: inactive
- Potency [20]: inactive
- Potency [16]: inactive
- Potency [4]: inactive
- Potency [5]: inactive
- Potency [7]: inactive
- Potency [8]: inactive
- Potency [18]: inactive
- Potency [19]: inactive
- Potency [9]: inactive

SMILES: CCCCCCCCCCCCCCCCCCn1cc[n+](C)c1
- Potency [1]: 10.9 µM (active)
- Potency [2]: 48.3 µM (active)
- Potency [20]: 21.6 µM (active)
- Potency [4]: 24.2 µM (active)
- Potency [5]: 17.1 µM (active)
- Potency [6]: 43 µM (active)
- Potency [7]: inactive
- Potency [8]: 30.5 µM (active)
- Potency [18]: 24.2 µM (active)
- Potency [19]: inactive
- Potency [9]: inactive

SMILES: CN(CCCC(=O)c1cccnc1)N=O
- Potency [1]: inactive
- Potency [2]: inactive
- Potency [16]: inactive
- Potency [17]: inactive
- Potency [4]: inactive
- Potency [5]: inactive
- Potency [6]: inactive
- Potency [7]: inactive
- Potency [8]: inactive
- Potency [9]: inactive

SMILES: Clc1ccc(CCC(Cn2ccnc2)Sc2c(Cl)cccc2Cl)cc1 (centres undefined)
- Potency [1]: 23.9 µM (active)
- Potency [2]: inactive
- Potency [3]: inactive
- Potency [16]: 29.8 µM (active)
- Potency [4]: inactive
- Potency [6]: inactive
- Potency [7]: 29.8 µM (active)

SMILES: ClC1=C(Cl)[C@]2(Cl)[C@@H]3[C@@H](Cl)[C@H](Cl)C[C@@H]3[C@@]1(Cl)C2(Cl)Cl
- Potency [1]: inactive
- Potency [2]: inactive
- Potency [16]: inactive
- Potency [17]: inactive
- Potency [4]: inactive
- Potency [5]: inactive
- Potency [6]: inactive
- Potency [7]: inactive
- Potency [8]: inactive
- Potency [18]: inactive
- Potency [19]: inactive

SMILES: O=[N+]([O-])c1cc([N+](=O)[O-])c2ccccc2c1
- Potency [1]: inactive
- Potency [2]: inactive
- Potency [3]: inactive
- outcome [10]: inactive
- Potency [11]: inactive
- outcome [12]: inactive
- Potency [13]: inactive
- Potency [14]: inactive
- outcome [15]: inactive
- Potency [16]: inactive
- Potency [17]: inactive
- Potency [4]: inactive
- Potency [5]: inactive
- Potency [6]: inactive
- Potency [7]: 24.3 µM (active)
- Potency [8]: inactive
- Potency [19]: inactive
- Potency [9]: inactive
